This is an account of results in PubChem BioAssay (NCATS).

Assay [1] has as its target Glutathione peroxidase 1 (Homo sapiens) (UniProt P07203). Put plainly: Primary qHTS Assay for Inhibitors of Recombinant Selenoprotein Glutathione Peroxidase 1 (GPX1) (AID 1845191). For activity, negative = inhibition: % is set by controls: 0 for no effect and ±100 for the full control effect. Note: nearly all actives have a fitted effect of over 65% in size. Summed up:
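Recombinant GPX1 (10 nM final) was preincubated with compound for 30 min at room temperature, then reacted with 1 mM GSH, 0.5 mM CHP, 0.5 mM NADPH and 100 nM glutathione reductase; NADPH fluorescence (340/450 nm) was read at 0 and 15 min.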
In general terms: In qHTS, concentration-response curves come from the screen itself.

The target in assay [2] is Phospholipid hydroperoxide glutathione peroxidase GPX4 (Homo sapiens) (UniProt P36969). Put plainly: Primary qHTS Assay for Inhibitors of Recombinant Selenoprotein Glutathione Peroxidase 4 (GPX4) (AID 1845192). For activity change, negative = inhibition: series mostly up to about 50 µM; % is set by controls: 0 for no effect and ±100 for the full control effect. Note: nearly all actives have a fitted effect of over 65% in size. Summed up: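 GR-coupled readout: 100 nM GR, 1 mM GSH, 0.5 mM NADPH; NADPH fluorescence (ex 340/em 450 nm) read at t=0 and after 15 min RT. GPX4 200 nM, preincubated 30 min with compound; substrate 0.5 mM CHP.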
Chain of Phospholipid hydroperoxide glutathione peroxidase GPX4 (Homo sapiens) (P36969 whole entry, looked up): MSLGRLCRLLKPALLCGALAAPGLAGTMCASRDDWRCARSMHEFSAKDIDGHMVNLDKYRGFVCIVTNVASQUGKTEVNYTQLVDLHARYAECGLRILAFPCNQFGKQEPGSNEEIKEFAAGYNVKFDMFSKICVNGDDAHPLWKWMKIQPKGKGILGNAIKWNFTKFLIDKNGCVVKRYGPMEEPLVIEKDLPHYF

The target of assay [3] is Luciferin 4-monooxygenase (Photinus pyralis) (UniProt P08659). Put plainly: Primary firefly luciferase (FLuc) qHTS assay for identification of artifact compounds. (AID 1845220).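 For activity change, negative = inhibition: series mostly up to about 54 µM; plate controls were DMSO vehicle for no effect and no enzyme for full effect.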 Note: nearly all actives have a fitted effect of over 60% in size. Summed up:
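qHTS, 15 min compound preincubation with substrate (10 uM luciferin, 10 uM ATP) at RT, then 10 nM FLuc; 5 min; luminescence; % inhibition vs no-enzyme/DMSO controls, 4-parameter Hill fit.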

Assay [4] can be described thus: Primary fluorescence-based thiol-reactive (MSTI) qHTS assay for identification of artifact compounds. (AID 1845221).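 For activity change, negative = thiol reactive: series mostly up to about 54 µM; thiol-reactive compounds lower the probe fluorescence signal.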 Note: nearly all actives have a fitted effect of over 65% in size. Note: potency is the fitted concentration of half-maximal effect. The method in brief: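 Curve-fitted percent inhibition (4-parameter Hill) derived from fluorescence, Ex 525/Em 598 nm, scaled with Acetyl-MSTI and MSTI; 1 h incubation at room temperature.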
For assay [5], the system named is Nanoluciferase (engineered Oplophorus gracilirostris luciferase). Put plainly: Primary Nanoluciferase (NLuc) qHTS assay for identification of artifact compounds. (AID 1845222).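 Note: series mostly up to about 54 µM; 0% = DMSO and -100% = no enzyme.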 Summed up: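 Luminescence read-out of secreted NLuc in S16 cell conditioned medium (1:55); compounds tested with 15 min RT preincubation, then Nano-Glo substrate 1:100, 5 min. % inhibition vs no-enzyme and DMSO controls, 4-parameter Hill fit.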

A short description of assay [6]: Primary redox qHTS assay for identification of artifact compounds. (AID 1845223).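 Note: 0% = DMSO and 100% = reference compound.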 The method in brief: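 Amplex Red (25 uM) and HRP (250 mU/mL) in HBSS, with compounds for 15 min, then 250 uM DTT for 30 min, room temperature, dark. Fluorescence 525/598 nm read; normalized to DMSO and 10 uM DA3003; Hill fit.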

Each structure is given as a SMILES string. A number with no mark means an inactive call. Results filed as inconclusive are left out. The source made the active and inactive calls. Calls come from the whole dose curve; as a rule, active = well fitted curve in the direction sought with a large enough effect; inconclusive = small, poorly fitted or top-dose-only effect, or another doubt; inactive = no such curve, though single readings can be large; an effect the other way counts as inactive or inconclusive. Where a SMILES comes first, the peptide text is derived from it. [ ]: non-standard residue; d: D form. ξ: configuration not given here. ξPhe(βξ-Me) = CC(c1ccccc1)C(N)C(=O)O; GABA = NCCCC(=O)O

Chain of Glutathione peroxidase 1 (Homo sapiens) (P07203 whole entry, looked up): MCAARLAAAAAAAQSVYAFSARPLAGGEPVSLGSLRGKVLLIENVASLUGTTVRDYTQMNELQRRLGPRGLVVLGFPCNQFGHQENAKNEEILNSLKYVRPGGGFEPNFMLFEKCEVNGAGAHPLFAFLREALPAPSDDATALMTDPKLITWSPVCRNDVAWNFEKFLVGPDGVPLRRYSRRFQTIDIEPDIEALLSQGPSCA

Consider `C=CC(=O)Nc1cccc(Nc2nc(Nc3ccc(N4CCN(C(C)=O)CC4)cc3OC)ncc2C(F)(F)F)c1`, for which the Potency result in assay [1], in assay [2], in assay [3] and in assay [5] was “inactive” throughout. For the same compound, in assay [4], the Potency was 2.99 µM (active).

Regarding `CN1CCC(Nc2nc(Nc3ccc(Oc4ccccc4)cc3)c3c(=O)[nH]cc(Br)c3n2)CC1`, the Potency entry in assay [1], in assay [2], in assay [3], in assay [4] and in assay [5] was “inactive” throughout.

In the case of `COc1cccc(C(=O)N2CCN(C(=O)COc3cccc(C)c3)CC2)c1OC`, the Potency result in assay [1], in assay [2], in assay [3], in assay [4] and in assay [5] was “inactive” each time.

As to `COC1CC(O[C@H]2CC[C@@]3(C)C(=CC[C@]4(O)C3[C@H](OC(C)=O)[C@@H](OC(=O)c3ccccc3)[C@]3(C)[C@@H](C(C)=O)CC[C@@]34O)C2)OC(C)C1OC1CC(OC)C(OC2CC(OC)C(OC3OC(C)C(OC4OC(CO)C(O)C(O)C4O)C(OC)C3O)C(C)O2)C(C)O1` (stereo partly drawn), the outcome in assay [1] was “inactive [at 9.52 µM]”; in assay [3] it was “inactive [at 11.6 µM]”. The activity change, negative = inhibition in assay [2] was -9.45% [at 9.73 µM]. Besides, in assay [4], the activity change, negative = thiol reactive is 29.9% [at 11.5 µM]. Moreover, the activity, negative = inhibition in assay [5] was 2.42% [at 11.6 µM].

As to `C=C1C[C@]23C[C@H]1CC[C@H]2[C@]1(C)CCC[C@@](C)(C(=O)O)[C@H]1[C@@H]3C(=O)O`, the Potency entry in assay [1], in assay [2], in assay [3], in assay [4] and in assay [5] was “inactive” each time.

As for `C[C@@H]1O[C@@H](O[C@H]2[C@H](O[C@H]3CC[C@@]4(C)C(CC[C@]5(C)C4CC=C4[C@@H]6CC(C)(C)CC[C@]6(C(=O)O[C@@H]6OC[C@H](O)[C@H](O)[C@H]6O[C@@H]6O[C@@H](C)[C@H](O[C@@H]7O[C@H](CO)[C@@H](O)[C@H](O)[C@H]7O)[C@H](O)[C@H]6O)[C@H](O)C[C@]45C)C3(C)C)O[C@H](CO)[C@@H](O[C@@H]3OC[C@@H](O)[C@H](O)[C@H]3O)[C@@H]2O)[C@H](O)[C@H](O)[C@H]1O` (stereo partly drawn), the results for the activity, negative = inhibition in assay [1] and in assay [5] were -13.9% [at 9.52 µM] and 3.16% [at 11.6 µM], respectively. The outcome in assay [2] was “inactive [at 9.73 µM]”. Further, the activity change, negative = inhibition in assay [3] is -1.49% [at 11.6 µM]. Further, the activity change, negative = thiol reactive in assay [4] was 113% [at 11.5 µM].

Consider `CC12CCC(OC3OC(CO)C(O)C(OC4OC(CO)C(O)C(O)C4O)C3O)CC1CCC1C2CCC2(C)/C(=C3/COC(=O)C3)CCC12O` (stereo not drawn), for which the Potency result in assay [1], in assay [2], in assay [3], in assay [4], in assay [5] and in assay [6] was “inactive” in each case.

With `CS(=O)(=O)c1ccc([C@H](CC2CCCC2)C(=O)Nc2nccs2)cc1`, the Potency result in assay [1], in assay [2], in assay [3], in assay [4], in assay [5] and in assay [6] was “inactive” throughout.

Consider `CC1NC(=O)CCCNC(=O)C(Cc2c[nH]c3ccccc23)NC(=O)C(C)NC(=O)C(C(C)C)NC(=O)C(C(C)c2ccccc2)NC(=O)C(C(C)C)NC1=O` (stereo not drawn) (cyclo([GABA]AV[ξPhe(βξ-Me)]VAW); configuration not given here), for which the Potency result in assay [1], in assay [2], in assay [3], in assay [4], in assay [5] and in assay [6] was “inactive” each time.

On to `C[C@@H]1O[C@@H](O[C@H]2[C@@H](OC(=O)[C@]34CCC(C)(C)CC3C3=CCC5[C@@]6(C)C[C@H](O)[C@H](O[C@@H]7O[C@H](C(=O)O)[C@@H](O)[C@H](O)[C@H]7O)[C@@](C)(C(=O)O)C6CC[C@@]5(C)[C@]3(C)CC4)OC[C@H](O)[C@@H]2O)[C@H](O)[C@H](O)[C@H]1O[C@@H]1OC[C@@H](O)[C@H](O)[C@H]1O` (stereo partly drawn), for which the Potency entry in assay [1] and in assay [2] was “inactive” in each case. The activity change, negative = inhibition in assay [3] is -6.45% [at 11.6 µM]. Moreover, in assay [4], the activity change, negative = thiol reactive is 118% [at 11.5 µM]. For the same compound, the activity, negative = inhibition in assay [5] is 0.813% [at 11.6 µM]. Besides, the redox activity (% of DA3003) in assay [6] was 13% [at 11.5 µM].

For the compound `Cc1cc(O)c(-c2ccc([C@@H](C)CN(C)C)cc2)c2c1[nH]c(=O)c1sccc12`, the Potency entry in assay [1], in assay [2], in assay [3], in assay [4], in assay [5] and in assay [6] was “inactive” throughout.

In the case of `Cc1cc(C(=O)N2Cc3cnn(C)c3Nc3ccccc32)ccc1CNC(=O)N1CCC[C@H]1C(=S)N1CCCN(C)CC1`, the Potency entry in assay [1], in assay [2], in assay [3], in assay [4], in assay [5] and in assay [6] was “inactive” throughout.

`C=C[C@@H]1[C@H](O[C@@H]2O[C@H](CO)[C@@H](O)[C@H](O)[C@H]2O)OC=C(C(=O)O)[C@H]1CCOC(=O)/C=C/c1ccc(O)c(O)c1`: the Potency entry in assay [1], in assay [2], in assay [3], in assay [5] and in assay [6] was “inactive” each time. The Potency in assay [4] was 1.3 µM (active).

Consider `CN(C)C1CCN(C(=O)c2ccc(NC(=O)Nc3ccc(-c4nc(N5CCOCC5)nc(N5CCOCC5)n4)cc3)cc2)CC1`, for which the Potency result in assay [1], in assay [2], in assay [3], in assay [4], in assay [5] and in assay [6] was “inactive” in each case.

Regarding `COc1ncc(Nc2ncc([C@H](C)N3CCN(S(C)(=O)=O)CC3)cc2-c2nc(C)nc(N)n2)cc1F`, the Potency result in assay [1], in assay [2], in assay [3], in assay [4], in assay [5] and in assay [6] was “inactive” throughout.

Turning to `CCC[C@@H]1O[C@@H]2C[C@H]3[C@@H]4CCC5=CC(=O)C=C[C@]5(C)[C@H]4[C@@H](O)C[C@]3(C)[C@]2(C(=O)CO)O1`, the Potency entry in assay [1], in assay [2], in assay [3], in assay [4], in assay [5] and in assay [6] was “inactive” in each case.

Consider `C[C@@H]1CN(Cc2ccccc2)C[C@H]1c1nc2c(cnn2C2CCOCC2)c(=O)[nH]1`, for which the Potency result in assay [1], in assay [2], in assay [3], in assay [4], in assay [5] and in assay [6] was “inactive” in each case.

Consider `CC(C(O)/C=C/C(C)(C)O)C1CCC2(C)C3C(=O)C=C4C(CCC(O)C4(C)C)C3(C)CCC12C` (stereo not drawn), for which the Potency entry in assay [1], in assay [2], in assay [3], in assay [4], in assay [5] and in assay [6] was “inactive” in each case.

As to `CN[C@H](C(=O)N[C@H](C(=O)N(C)[C@H](/C=C(\C)C(=O)O)C(C)C)C(C)(C)C)C(C)(C)c1ccccc1`, the Potency entry in assay [1], in assay [2], in assay [3], in assay [4], in assay [5] and in assay [6] was “inactive” throughout.

For `C=C(C(=O)O)C1CCC2(C)CCCC(C)(O)C2C1` (stereo not drawn), the Potency result in assay [1], in assay [2], in assay [3], in assay [5] and in assay [6] was “inactive” in each case. In addition, the Potency in assay [4] is 21.2 µM (active).

Consider `C=C1C(=O)O[C@H]2C1[C@H](OC(=O)/C(=C/CO)COC(=O)/C(C)=C/CO)CC(=C)[C@@H]1CC(=O)[C@@H](C)[C@@H]12` (stereo partly drawn), for which the Potency entry in assay [1], in assay [2], in assay [3], in assay [4], in assay [5] and in assay [6] was “inactive” in each case.

With `Oc1ccc(CNc2ccccc2F)c2cccnc12`, the Potency result in assay [1], in assay [2], in assay [3] and in assay [5] was “inactive” throughout. Further, the Potency in assay [4] is 3.77 µM (active).

For the compound `CC(C)S(=O)(=O)NC[C@H](C)c1ccc(NC(=O)c2cc(F)cc(F)c2)cc1`, the Potency result in assay [1], in assay [2], in assay [3], in assay [4], in assay [5] and in assay [6] was “inactive” each time.

For `COc1cc(O)c2c(c1)C1=C[C@H](O)[C@@H](O)C[C@]1(C)OC2=O`, the Potency entry in assay [1], in assay [2], in assay [3], in assay [4], in assay [5] and in assay [6] was “inactive” in each case.

As for `CC1(C)CCCC2(C)C=C(C(=O)O)C(O)CC12` (stereo not drawn), the Potency result in assay [1], in assay [2], in assay [3], in assay [4], in assay [5] and in assay [6] was “inactive” throughout.
